Hits are enriched below; roughly 7.3% of the tested compounds scored in any of these assays.
Tau fluor cs: Counterscreen qHTS for Inhibitors of Tau Fibril Formation, Fluorescence Polarization | tau K18 P301L Alexa594 fluorescence, heparin fibrillization | Potency, µM (titrated, usually from 57.7 µM), for inactives: at the top dose activity change, negative = decrease | 280,000 tested, 0.93% active | AID 1463, 2008; also: nearly all actives have a fitted effect of over 55% in size
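Human K18 P301L tau (15 uM unlabeled plus 0.24 uM Alexa 594-labeled, final) in 100 mM sodium acetate pH 7 was mixed with compound and 20 uM heparin and incubated 6 hr at 37 C.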
Gal4-VP16 FLuc: VP16 counterscreen qHTS for inhibitors of ROR gamma transcriptional activity; Drosophila S2 Gal4-VP16 UAS-luciferase, luminescence, 20 h; Potency, µM (doses to about 53.6 µM), without a hit: at the highest dose activity, negative = inhibition, hits mostly inhibitors; AID 2546, 2010; 310,000 tested, 3.5% active;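 also: Gal4-VP16 expression switched on by copper sulfate through the metallothionein promoter; nearly all actives have a fitted effect of over 50% in size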
RORgamma inh: qHTS for inhibitors of ROR gamma transcriptional activity; AID 2551, 2010; 310,000 tested, 5.4% active; Drosophila S2 Gal4-RORgamma UAS-luciferase reporter, 20 h; Potency, µM (top dose mostly 53.6 µM), for the others: top-dose activity change, negative = inhibition, most hits filed as inhibitors; Nuclear receptor ROR-gamma (Mus musculus), P51450; also: nearly all actives have a fitted effect of over 60% in size
Target sequence (P51450 whole entry, looked up, the tested form may be a part): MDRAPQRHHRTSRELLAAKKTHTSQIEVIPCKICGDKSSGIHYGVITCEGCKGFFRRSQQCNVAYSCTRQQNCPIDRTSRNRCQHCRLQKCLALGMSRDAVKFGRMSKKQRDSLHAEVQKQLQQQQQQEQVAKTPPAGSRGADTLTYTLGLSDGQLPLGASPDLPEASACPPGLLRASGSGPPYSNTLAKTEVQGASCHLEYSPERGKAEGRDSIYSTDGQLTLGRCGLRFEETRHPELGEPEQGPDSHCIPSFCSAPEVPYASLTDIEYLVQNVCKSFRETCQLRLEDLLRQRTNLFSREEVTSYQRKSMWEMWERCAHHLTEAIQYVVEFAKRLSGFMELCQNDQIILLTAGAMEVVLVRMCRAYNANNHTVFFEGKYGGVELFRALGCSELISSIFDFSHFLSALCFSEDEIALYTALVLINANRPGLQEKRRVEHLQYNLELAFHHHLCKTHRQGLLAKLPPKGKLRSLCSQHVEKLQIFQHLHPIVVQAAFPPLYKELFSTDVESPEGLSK
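Schneider cells (Drosophila), stable Gal4 DBD–ROR gamma + UAS-luc; 1 hr cmpd preincubation; Cu2+ induction 700 uM final; 20 hr ambient; luminescence.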
Tau fibril FP: qHTS for Inhibitors of Tau Fibril Formation, Fluorescence Polarization | Microtubule-associated protein tau (Homo sapiens), P10636 | AID 1468, 2008 | Potency, µM (top dose mostly 57.7 µM), for the others: at the highest dose activity, negative = inhibition, most hits filed as inhibitors | 280,000 tested, 0.39% active | K18 P301L tau heparin fibrillization, Alexa594 FP, 6 h; also: nearly all actives have a fitted effect of over 55% in size
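Read-out: fluorescence polarization of Alexa 594-labeled tau (0.24 uM), 555 nm excitation, 632 nm emission. Mixtures held 15 uM unlabeled K18 P301L, compound and 20 uM heparin, pH 7 acetate buffer, incubated 6 hr at 37 C.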
Tau fibril ThT: qHTS for Inhibitors of Tau Fibril Formation, Thioflavin T Binding; Microtubule-associated protein tau (Homo sapiens), P10636; recombinant tau K18 P301L (four-repeat tau fragment), heparin-induced fibrillization, ThT fluorescence; Potency, µM (titrated, usually from 57.4 µM), for inactives: at the top dose activity, negative = inhibition, actives largely listed as inhibitors; 270,000 tested, 2.1% active; also: nearly all actives have a fitted effect of over 55% in size
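Heparin-induced (20 uM) aggregation of recombinant human K18 P301L tau, 15 uM unlabeled with 0.24 uM labeled, pH 7 acetate buffer, 6 hr at 37 C with compound. Fibrils quantified by 30 uM ThT fluorescence after 1 hr ambient incubation.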
Starred values were filed as active, the others as inactive; ? = inconclusive; . = not tested or not shown; [ ] = dose if it differs, or a comment. Calls follow the shape of the dose curve; as a rule, active = well fitted curve in the direction sought with a large enough effect; inconclusive = small, poorly fitted or top-dose-only effect, or another doubt; inactive = no such curve, though single readings can be large; an effect the other way counts as inactive or inconclusive. % is scaled to controls: 0 for no effect and ±100 for the full control effect; potency is read from the fitted curve at half-maximal effect.

SMILES	Tau fluor cs	Gal4-VP16 FLuc	RORgamma inh	Tau fibril FP	Tau fibril ThT
CC(=O)Nc1cccc(-c2csc(Nc3cc(C)ccn3)n2)c1	18µM*[quencher]	-20%	-10%	5%	?
CNc1ccccc(C(=O)/C=C/c2ccccc2OC)c1=O	?	?	?	?	16µM*
CC(C)(C)OC(=O)CN1C(=O)S/C(=C\c2ccc(-c3cccc(C(=O)O)c3)o2)C1=O	.	-14%	?	.	.
COc1ccccc1CNc1ccnc(-c2ccc(N(C)C)cc2)n1	.	14µM*	?	.	.
O=Nc1c(-c2c(O)[nH]c3ccccc23)[nH]c2ccccc12	16µM*[quencher]	?	?	?	2.8µM*
COc1ccc(/C=N/NC(=S)NC2CCS(=O)(=O)C2)cc1OC (configuration not stated)	-16%	?	16µM*	2%	-17%
CC(=O)c1cccc(NS(=O)(=O)c2ccc3[nH]c4c(c3c2)CCCCC4)c1	14µM*[quencher]	.	.	2%	-2%
Cc1ccc(-c2cc(-c3ccccc3Cl)c(C#N)c(N)n2)o1	-28%	-5%	?	-9%	32µM*
COc1ccc(C2(c3ccc(OC(C)=O)cc3OC(C)=O)CC(c3ccccc3)NC(=S)N2)cc1 (configuration not stated)	3%	-4%	-44%	1%	-8%
CC1(CC(=O)N/N=C/c2cc([N+](=O)[O-])c(O)cc2O)OCCO1	-10%	?	5.6µM*	-4%	?
COc1cc2[nH]c(=S)n(C3CCCC3)c(=O)c2cc1OC	-23%	2.8µM*	4.5µM*	-4%	-3%
COc1ccc(OC)c(NC(=O)C(C)n2nc(C)c3c(C)n(-c4ccccc4)nc3c2=O)c1 (configuration not stated)	-1%	.	.	2%	10%
C/C(CC(=O)Nc1ccc(Cl)c(Cl)c1)=N\NC(N)=S	-9%	11µM*	5.6µM*	-2%	-5%
CCCCc1cc(=O)oc2cc(OC(C)C(=O)NCCN3CCOCC3)c(Cl)cc12 (configuration not stated)	.	1%	17%	.	.
COc1ccc(NC(=O)CSc2nc(N)c(C(=O)Nc3ccc(N(C)C)cc3)s2)cc1	?	4%	-24%	15%	2.5µM*
O=C(/C=C/c1ccco1)Nc1ccc(N2CCCC2)cc1	-21%	?	-7%	9%	2.2µM*
Cc1ccc(-c2nc(Nc3cccc(O)c3)c3ccccc3n2)cc1	.	-12%	0%	.	.
CC(C)(C)NC[C@H](O)CSc1nc(-c2ccc(C(N)=O)s2)cs1	.	-4%	23%	.	.
Cc1c(O)c(CN2CCCC2)cc2c1oc(=O)c1ccccc12	-14%	0%	-13%	10%	-10%
CC(=O)c1ccc(NC(=O)CSc2nc(=O)n(Cc3ccncc3)c3c2CCC3)cc1	-3%	.	.	-10%	-7%
COc1ccc(S(=O)(=O)/N=C2/NC(=O)/C(=C\c3cc(OC)c(OC)cc3[N+](=O)[O-])S2)cc1	?	-6%	-8%	-3%	22µM*
FC(F)Sc1ccc(NC(=S)NC2CCCCC2)cc1	?	?	8.9µM*	?	-12%
CCn1cc(CN2CCC(n3nccc3NC(=O)CCOc3ccccc3)CC2)c(C)n1	.	1%	-25%	.	.
O=C1c2ccccc2-c2onc3c(N4CCN(C5CCCCC5)CC4)cc(NCCO)c1c23	?	.	.	-11%	7.1µM*
CCc1ccccc1NC(=O)Nc1nnc(N2CCCC2)s1	-1%	.	.	-1%	-4%
COc1cccc(C(=O)NCC(c2ccc(N(C)C)cc2)N2CCc3ccccc32)c1 (configuration not stated)	?	.	.	-8%	?
CN(C)/C=C/C(=O)c1ccc(Cl)cc1Cl	-6%	1%	26%	0%	0%
Cc1cc(Br)ccc1NC(=S)NCCc1ccccc1	.	6.3µM*	2.5µM*	.	.
CCOC(=O)C1(Cc2cccc(F)c2)CCN(C2CCOCC2)CC1	-14%	-2%	7%	-5%	-13%

Source: PubChem BioAssay (National Center for Advancing Translational Sciences (NCATS))
